# Screen size: about 320,000 compounds; about 3,100 (0.97%) were called active. The list comes from a sample in which actives are over-represented; it also holds similar structures and randomly drawn compounds. Unmarked numbers belong to inactive results.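 How the source made its calls: active means mean replicate inhibition of at least 70% and a set share of replicates each scoring 70 or more; inconclusive means meets just one of the two criteria; inactive means fails both criteria.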
# Target: Scavenger receptor class B member 1 (Mus musculus) (UniProt Q61009)
# Experiment: inhibitors of SR-BI mediated HDL lipid uptake, primary screen, ldlA[mSR-BI] cells, fluorescence, single point (AID 488896);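 further: 0% = median of neutral control wells and 100% = median of positive control wells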
# Conditions: ldlA[mSR-BI] CHO cells, DiI-HDL uptake fluorescence, 3 h; at 12.5 µM; hits give high values
# Sequence of Scavenger receptor class B member 1 (Mus musculus) (Q61009 whole entry, looked up): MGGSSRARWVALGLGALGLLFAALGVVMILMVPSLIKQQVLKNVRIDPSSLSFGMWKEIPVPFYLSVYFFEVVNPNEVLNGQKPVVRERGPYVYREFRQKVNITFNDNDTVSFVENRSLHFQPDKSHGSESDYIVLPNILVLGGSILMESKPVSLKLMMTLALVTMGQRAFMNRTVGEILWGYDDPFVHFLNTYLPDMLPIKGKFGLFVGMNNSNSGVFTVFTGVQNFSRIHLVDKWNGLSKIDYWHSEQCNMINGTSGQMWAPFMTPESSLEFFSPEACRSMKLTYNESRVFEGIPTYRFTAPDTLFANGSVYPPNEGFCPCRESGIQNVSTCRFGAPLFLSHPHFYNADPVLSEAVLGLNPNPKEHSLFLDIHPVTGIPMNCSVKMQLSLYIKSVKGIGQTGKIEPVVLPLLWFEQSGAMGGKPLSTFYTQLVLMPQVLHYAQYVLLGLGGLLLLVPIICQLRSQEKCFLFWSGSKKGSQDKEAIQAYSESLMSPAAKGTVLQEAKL
row,Compound,inhibition
1,CSCCC(NC(=O)COc1ccccc1)C(=O)OCc1ccc(Cl)cc1 (stereo unspecified),-22.7%
2,Cc1cccc(NC(=O)c2ccc([N+](=O)[O-])o2)c1,0.0135%
3,NS(=O)(=O)c1cccc(NC(=O)CSc2nc3ccccc3n2-c2ccccc2)c1,23.7%
4,COc1cccc(N(CC(=O)NC2CCCC2)C(=O)Cn2nnc(-c3ccc(C)cc3)n2)c1,73.6% (active)
5,COc1ccc2sc(-c3ccc(S(C)(=O)=O)cc3)c(-c3ccc(C(N)=O)cc3)c2c1,54.1%
6,CC[C@@H]1Cc2cc(O)ccc2C2=C1c1ccc(O)cc1C[C@H]2CC,76.1% (active)
7,CC(C)(C)C(=O)Nc1ccc(C(=O)N/N=C/c2ccccc2OC(=O)c2ccc(Cl)cc2Cl)cc1,94.1% (active)
8,O=C(Nc1ccc(S(=O)(=O)Nc2nccs2)cc1)c1cccc(S(=O)(=O)N2CCOCC2)c1,-0.76%
9,Cc1ccc(C)c(N2CCN(C(=O)CCCCn3c(=O)[nH]c4ccccc4c3=O)CC2)c1,16.6%
10,CC(C)(C)c1ccc(C(=O)NCCC(=O)NCc2ccco2)cc1,-4.1%
11,Nc1cc(=O)n(Cc2ccccc2)c(=O)n1Cc1ccccc1,0.22%
12,COc1cc(NC(=O)c2ccc3c(c2)OCO3)ccc1NC(=O)c1cccs1,58.8%
13,Cc1ccc(-n2c(SCC(=O)N/N=C/C=C/c3ccccc3[N+](=O)[O-])nc3ccccc3c2=O)cc1,74% (active)
14,COc1ccc(OC)c(-c2csc(NC(=O)COC(=O)C3CC3)n2)c1,29.7%
15,CCc1ccc2c(c1)C1(NN=C(c3ccccc3)S1)C(=O)N2 (stereo unspecified),115% (active)
16,COc1ccc(CCNC(=O)COc2cc(C)cc3oc(=O)c(C)c(C)c23)cc1OC,6.42%
17,O=C(Nc1ccc(-c2csc(Nc3cccc(C(F)(F)F)c3)n2)cc1)c1cccc(C(F)(F)F)c1,109% (active)
18,CCOc1ccc(NC(=O)Nc2cc(C)ccc2OC)cc1,10.4%
19,CN(C)CCNC(=O)c1ccc(Cl)c2cc3ccccc3nc12,-8.43%
20,COc1cccc(NC(=O)CN2CCN(CC(=O)Nc3ccccc3Cl)CC2)c1,19.8%
21,O=C(N/N=C/c1ccccn1)c1ccc(S(=O)(=O)N2CCCCCC2)cc1,10.6%
22,CC12CCCCC1=CC(=O)CC2 (stereo unspecified),-0.111%
23,Oc1cccc(/C=N/Nc2ccc(Cl)nn2)c1O,10.6%
24,O=C(N/N=C/c1cccnc1)c1cc2ccccc2cc1O,25.7%
25,CCCN(CCC)S(=O)(=O)c1cc2c(cc1Br)CCN2C(=O)CC,7.1%
26,CC[C@]12c3[nH]c4cc(CCC(=O)N(C)C)ccc4c3CCN1C(=O)[C@@H](CC(=O)NCc1ccco1)C[C@@H]2C(=O)N1CCN(C(=O)c2ccco2)CC1,2.87%

# From PubChem BioAssay AID488896 (Broad Institute, 2010)
